Reference: PubChem BioAssay (Tox21)
Values joined by “and” are separate entries in the source; they are usually repeats but may differ in a detail not shown here. Equal entries are not always repeated. Records with an inconclusive call do not appear. Some structures have more than one record in an assay (separate samples or runs), and their calls can disagree. Active and inactive are the calls of the source. Calls come from the whole dose curve.

Assay: Nuclear factor erythroid 2-related factor 2/antioxidant responsive element (Nrf2/ARE) small molecule agonists: luciferase reporter gene qHTS assay in human keratinocytes (AID 1919969); note: nearly all actives have a fitted effect of over 35% in size
Conditions: KeratinoSens HaCaT ARE-luciferase, luminescence, 24 h; series mostly up to 92.4 µM; activity, positive = activation: at the top concentration
Excerpt: National Center for Advancing Translational Sciences [NCATS]
Division of Preclinical Innovation [DPI]
U.S. Environmental Protection Agency [EPA]
National Institutes of Environmental Health Sciences [NIEHS]
National Toxicology Program [NTP]
U.S. Food and Drug Administration [FDA]
Oxidative stress has been implicated in the pathogenesis of a variety of diseases ranging from cancer to neurodegeneration. The antioxidant response element (ARE) signaling pathway plays an important role in the amelioration of oxidative stress. The KeratinoSens (Givaudan, Switzerland) is an in vitro test method which quantifies luciferase induction as a measure of activation of Keap1-Nrf2-antioxidationt/electrophile response element (ARE) dependant pathway in HaCaT human keratinocytes stably transfected with a selectable plasmid. The KeratinoSens assay is a cell-based assay with a reporter cell line to detect potential skin sensitizers by their ability to induce the Nrf2/ARE-response. The activation of the report gene under culture conditions can be detected by ONE-Glo Luciferase Assay System (Promega, Madison, WI). This cell line has been used to screen the Tox21 10K compound library to identify agonists that induce oxidative stress. The cytotoxicity of the Tox21 compound library against the KS-ARE cell line was tested in parallel by measuring the cell viability using CellTiter- Fluor assay system (Promega, Madison, WI) in the same wells.
HaCaT derived cell line KeratinoSens were dispensed at 1,500 cells/5uL/well in 1536-well white wall/solid bottom plates using a Multidrop Combi (ThermoFisher Scientific, Waltham, MA) dispenser. After the assay plates were incubated at 37 C/5% CO2 for 5 h, 23 nL of compounds dissolved in DMSO, positive controls or DMSO only was transferred to the assay plate by a pintool workstation (Kalypsys, San Diego, CA). The plates were incubated at 37 C/5% CO2 for 23 h, followed by addition of 1uL/well of CellTiter-Fluor reagent into the assay plates using a Flying Reagent Dispenser (Aurora Discovery, San Diego, CA) for cell viability readout that measures cytotoxicity. After 1 h incubation at 37 C/5% CO2 the fluorescence intensity was measured using a ViewLux (PerkinElmer, Shelton, CT) plate reader. Then 4uL/well of One-Glo were added using a Flying Reagent Dispenser. After the plates were incubated at room temperature for 30 min, the luminescence intensity in the assay plates was measured using ViewLux plate reader.
% is set by controls: 0 for no effect and ±100 for the full control effect; potency is the fitted concentration of half-maximal effect.

SMILES | Potency | activity, positive = activation
CCCCn1cc[n+](C)c1C | inactive | –
CNC(C)(C)Cc1ccccc1 | – | 1.78% [at 42.5 µM] (inactive)
Brc1c(Br)c(Br)c(Oc2c(Br)c(Br)c(Br)c(Br)c2Br)c(Br)c1Br | – | -3.66% [at 19 µM] (inactive)
O=C(CCl)c1ccc(Cl)cc1Cl | 60.8 µM (active) and 11.9 µM (active) | –
O=C(O)C(F)(F)C(F)(F)C(F)(F)C(F)(F)C(F)(F)C(F)(F)F | – | -14.4% (inactive)
Cc1cc(Cl)ccc1N=CN(C)C | inactive | –
C=C(C)[C@H]1Cc2c(ccc3c2O[C@@H]2COc4cc(OC)c(OC)cc4[C@@H]2C3=O)O1 | 13.9 µM (active) and 13.7 µM (active) and inactive | –
CCC[CH2][Sn]([Cl])([Cl])[CH2]CCC | 492 nM (active) and 969 nM (active) | –
CC(C)c1ccc(CO)cc1 | inactive | –
N#CCBr | – | 0.0731% (inactive)
O=C(NC(=O)c1ccccc1Cl)Nc1ccc(OC(F)(F)F)cc1 | – | 5.11% (inactive)
CN(C)P(=O)(N(C)C)N(C)C | inactive | –
O=C(O)C1C(C(=O)O)C2(Cl)C(Cl)=C(Cl)C1(Cl)C2(Cl)Cl (stereo not given) | inactive | –
C[N+](C)(C)CC(=O)O | inactive | –
CCC(=O)O[C@H]1CC[C@H]2[C@@H]3CCC4=CC(=O)CC[C@]4(C)[C@H]3CC[C@]12C | inactive | –
Cc1ccc2c(C)cccc2c1 | – | -2.46% (inactive)
COC[C@@H](NC(C)=O)C(=O)NCc1ccccc1 | – | -6.39% [at 42.5 µM] (inactive)
CC(C)=C[C@@H]1[C@@H](C(=O)OCc2coc(Cc3ccccc3)c2)C1(C)C | – | 12.7% (inactive)
CCCCCCCCCCCC#N | – | -9.98% (inactive)
Nc1ccc([As](=O)(O)O)cc1 | inactive | –

SMILES | Potency | activity, positive = activation
CC(C)(N)Cc1ccccc1Cl | – | -1.89% [at 42.5 µM] (inactive)
CCC(C)(C#N)N=NC(C)(C#N)CC (stereo not given) | – | -5.79% (inactive)
Cc1ncc(CNC(=O)N(CCCl)N=O)c(N)n1 | – | 1.56% [at 42.5 µM] (inactive)
Cc1cc(N=Nc2ccccc2C)ccc1N | – | 2.71% (inactive)
CCCCCCCCCCCC[N+](C)(C)CCOc1ccccc1 | inactive | –
O=C(O)C(Cl)Cl | inactive | –
ClC1=C(Cl)[C@]2(Cl)[C@@H]3[C@@H](Cl)[C@H](Cl)C[C@@H]3[C@@]1(Cl)C2(Cl)Cl | – | -7.56% (inactive)
CCN | – | -2.94% (inactive)
N#Cc1cccc(C#N)c1 | inactive | –
c1ccc(CN2CCNCC2)cc1 | – | 5.74% [at 240 µM] (inactive)
N#Cc1ccncc1 | – | -11.1% (inactive)
CC(C)(c1ccc(OCC2CO2)cc1)c1ccc(OCC2CO2)cc1 (stereo not given) | 27.7 µM (active) and 27.3 µM (active) | –
O=C/C=C/c1ccco1 | – | -4.54% (inactive)
CCCCCCCCCCCCBr | – | 21.1% (inactive)
O=[N+]([O-])O[C@H]1CO[C@H]2[C@@H]1OC[C@H]2O[N+](=O)[O-] | – | -4.82% [at 42.5 µM] (inactive)
ClC1(Cl)C2(Cl)C3(Cl)C4(Cl)C(Cl)(Cl)C5(Cl)C3(Cl)C1(Cl)C5(Cl)C24Cl (stereo not given) | – | -10.2% (inactive)
N#CCCC#N | – | 11% (inactive)
C1CC2OC2CC1C1CO1 (stereo not given) | inactive | –
Nc1cccc(Cl)c1 | inactive | –
O=C/C=C/c1ccccc1 | inactive | –
